Measured values published in PubChem BioAssay.
Several values for one entry are separate records, joined by “and”; a condition that tells them apart may be missing. Identical values can stand only once. Values without a mark were called inactive. Activity calls are given as the source filed them.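 How the source made its calls, unless noted: active means mean inhibition above 46.68%, the untreated control wells mean plus 3 SD; inactive means the rest.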

Target: Nuclear receptor coactivator 1 (Homo sapiens) (UniProt Q15788)
Sequence (Q15788 whole entry, looked up): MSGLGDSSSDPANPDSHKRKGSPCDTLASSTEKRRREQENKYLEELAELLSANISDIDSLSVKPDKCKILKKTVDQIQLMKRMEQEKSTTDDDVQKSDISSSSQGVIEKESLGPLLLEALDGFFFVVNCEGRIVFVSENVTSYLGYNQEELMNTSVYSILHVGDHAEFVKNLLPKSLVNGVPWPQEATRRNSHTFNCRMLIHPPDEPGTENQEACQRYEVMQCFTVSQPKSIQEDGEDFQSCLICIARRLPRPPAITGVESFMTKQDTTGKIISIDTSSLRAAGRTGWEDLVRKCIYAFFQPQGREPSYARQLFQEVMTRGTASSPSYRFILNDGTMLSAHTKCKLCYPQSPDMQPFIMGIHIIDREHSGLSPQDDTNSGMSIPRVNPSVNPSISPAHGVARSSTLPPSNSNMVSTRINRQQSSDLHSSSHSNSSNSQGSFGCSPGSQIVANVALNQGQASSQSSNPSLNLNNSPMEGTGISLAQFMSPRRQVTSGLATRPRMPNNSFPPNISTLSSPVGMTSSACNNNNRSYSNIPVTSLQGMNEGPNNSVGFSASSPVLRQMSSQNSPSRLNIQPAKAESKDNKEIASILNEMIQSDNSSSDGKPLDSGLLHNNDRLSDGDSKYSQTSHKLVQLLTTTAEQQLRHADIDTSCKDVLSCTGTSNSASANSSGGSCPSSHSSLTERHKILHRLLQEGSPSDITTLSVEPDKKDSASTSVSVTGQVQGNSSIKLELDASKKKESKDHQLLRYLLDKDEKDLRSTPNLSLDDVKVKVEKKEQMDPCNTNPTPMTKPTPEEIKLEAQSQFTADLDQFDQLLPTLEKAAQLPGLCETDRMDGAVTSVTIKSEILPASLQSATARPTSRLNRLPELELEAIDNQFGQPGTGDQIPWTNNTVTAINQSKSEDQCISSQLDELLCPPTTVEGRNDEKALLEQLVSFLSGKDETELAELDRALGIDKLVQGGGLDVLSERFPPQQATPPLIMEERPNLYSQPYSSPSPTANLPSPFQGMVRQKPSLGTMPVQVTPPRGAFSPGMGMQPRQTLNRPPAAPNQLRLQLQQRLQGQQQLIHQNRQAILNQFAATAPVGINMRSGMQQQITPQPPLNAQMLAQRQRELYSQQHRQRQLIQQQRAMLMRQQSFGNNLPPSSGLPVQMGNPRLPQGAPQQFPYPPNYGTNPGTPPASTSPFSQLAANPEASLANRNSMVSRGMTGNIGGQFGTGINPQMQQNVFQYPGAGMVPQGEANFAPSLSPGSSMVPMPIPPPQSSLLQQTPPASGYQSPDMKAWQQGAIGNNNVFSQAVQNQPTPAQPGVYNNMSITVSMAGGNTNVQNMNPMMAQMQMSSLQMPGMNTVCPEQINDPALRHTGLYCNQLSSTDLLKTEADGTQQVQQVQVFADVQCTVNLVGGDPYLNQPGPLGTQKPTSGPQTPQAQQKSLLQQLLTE
Test: SRC1 coactivator transcriptional activity inhibitors, confirmation, cell-based, luminescence, quadruplicate (AID 588820);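 further: 0% = DMSO wells and 100% = gossypol 36 µM treated wells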
Details: HEK293 GAL4-SRC1 luciferase reporter, at 3.6 µM, active compounds read high

SMILES | inhibition
O=C(Nc1cccc2c1CCCC2)c1cc([N+](=O)[O-])ccc1Cl | 19%
CC(=O)N1CCCC(c2cc(C(=O)Nc3ccccc3)no2)C1 (stereo not drawn) | -48.3%
Cc1ccc(C(=O)c2cccc(N)c2)cc1C | -41.2%
COCCNC(=O)c1c[nH]c2ccc(S(=O)(=O)N3CCc4ccccc43)cc2c1=O | 43.8%
NS(=O)(=O)c1ccc(N=Nc2c(O)[nH]c3ccc(Br)cc23)cc1 | 8.56%
COc1cccc(N2CCN(c3c(C#N)c(C(F)(F)F)nn3C)CC2)c1 | 48.8% (active)
CCN1CCN(C(=S)c2ccc(-c3ccccc3)cc2)CC1 | 37.8%
Cc1nc2sc(C(N)=O)c(N)c2c(C)c1CC(=O)c1ccccc1 | 35.5%
CN(C)CCNC(=O)c1ccc(Cl)c2cc3ccccc3nc12 | 14.8%
Cc1ncc(CO)c(/C=N/Nc2ccc(C(F)(F)F)cn2)c1O | 11.6%
O=C(Nc1ccc2c(c1)OCCO2)c1[nH]c(C(F)(F)F)nc1-c1ccccc1 | -3.74%
Cc1cc(NC2CCCC2)n2ncc(-c3ccccc3)c2n1 | -78.1%
c1ccc2c(-c3cccc4nccn34)cncc2c1 | 33.6%
Cc1ccccc1Cn1c(C)nc2ccccc21 | -27.4%
O=C(NCCc1cccc(Cl)c1)c1ccc(OC2CCN(Cc3ccccn3)CC2)cc1 | -20.2%
O=C(Nc1ccc(N2CCN(C(=O)c3ccco3)CC2)c(Cl)c1)c1cc2ccccc2o1 | -30.1%
Cc1sc2ncnc(NC3CCN(Cc4ccccc4)CC3)c2c1C | -6.93%
Cc1ccc(Oc2ccc(C(=O)NCc3ccncc3)cc2)cc1 | 2.24%
O=[N+]([O-])c1ccc2c(c1)-c1ccccc1C2=NO | 21.4%
C=C1C(=O)C23CCC4C(C)(C(=O)OC)CCCC4(C)C2CCC1(O)C3 (stereo not drawn) | -0.73%

SMILES | inhibition
CCn1c(Oc2cccc(Br)c2)nc2c1c(=O)n(C)c(=O)n2C | 15.8%
CCOC(=O)c1c(C)cc2c(CO)n[nH]c(=O)c2c1C | 11.6%
O=C1C=C(NCCc2cc(Br)c(O)c(Br)c2)C(=O)c2ncccc21 | -170%
O=C(CCl)Nc1ccc(Oc2cnc3ccccc3n2)cc1 | 4.66%
COc1ccc(CCNc2c(C)c(C)nc3ncnn23)cc1 | -13.9%
Cn1nnnc1Sc1ncnc2scc(-c3ccc4c(c3)OCO4)c12 | 0.44%
COc1ccc(S(=O)(=O)N2CCOCC2)cc1NC(=O)CCNC(=O)c1ccc(Br)cc1 | 64.3% (active)
c1cn(-c2ncnc3sc4c(c23)CCCC4)cn1 | 11.4%
CC(C)CCNC(=O)c1sc2ccc(S(=O)(=O)N3CCCCC3)cc2c1N | 13.5%
CN(c1ccc(C(=O)N2CCN(Cc3ccc4c(c3)OCO4)CC2)cc1)S(=O)(=O)c1ccccc1 | 14.7%
O=C1c2c(O)ccc(O)c2C(=O)c2c(NCCNCCO)ccc(NCCNCCO)c21 | -142% and -11.9%
COc1ccc(-c2noc(CCCCC(=O)N3CCN(c4cc(C)ccc4C)CC3)n2)cc1 | -26%
Cc1sc2ncnc(N3CCC(C(=O)N(C)CC(=O)Nc4cccc(F)c4)CC3)c2c1C | 33.5%
CCN(C(=O)c1cc(S(=O)(=O)N2CCCCC2)c[nH]1)c1ccc(OC)cc1 | 28.1%
Cc1ccc(C(=O)C(C(=O)/C=C/c2ccccc2)=C2SCCCS2)cc1 | 44.4%
C=C1C(=O)C23C(O)C1CCC2C12COC3(O)C(O)C1C(C)(C)CCC2O (stereo not drawn) | -16%
COc1ccc2c(=O)cc(-c3ccncc3)oc2c1OC | 43.9%
NC(=S)NN=Cc1ccc(OC(=O)COc2cc(Cl)c(Cl)cc2Cl)cn1 | 23.4%
COc1ccc(CNc2ncc(-c3ccc(F)cc3)n2C)c2ccccc12 | 41.3%

Test system: not listed separately
Test: VP16 transactivation inhibitors, counter-screen for SRC1 inhibitor project, cell-based, luminescence, high throughput (AID 588824; in the data active means inhibition above about 25%)
Details: cell-based VP16 transactivation luciferase luminescence; at 3.6 µM; active compounds read high

SMILES | inhibition
O=C(Nc1cccc2c1CCCC2)c1cc([N+](=O)[O-])ccc1Cl | 25%
CC(=O)N1CCCC(c2cc(C(=O)Nc3ccccc3)no2)C1 (stereo not drawn) | -15.3%
Cc1ccc(C(=O)c2cccc(N)c2)cc1C | 3.5%
COCCNC(=O)c1c[nH]c2ccc(S(=O)(=O)N3CCc4ccccc43)cc2c1=O | 29.5% (active)
NS(=O)(=O)c1ccc(N=Nc2c(O)[nH]c3ccc(Br)cc23)cc1 | 5.38%
COc1cccc(N2CCN(c3c(C#N)c(C(F)(F)F)nn3C)CC2)c1 | 32.2% (active)
CCN1CCN(C(=S)c2ccc(-c3ccccc3)cc2)CC1 | 12.8%
Cc1nc2sc(C(N)=O)c(N)c2c(C)c1CC(=O)c1ccccc1 | 5.05%
CN(C)CCNC(=O)c1ccc(Cl)c2cc3ccccc3nc12 | 29.6% (active)
Cc1ncc(CO)c(/C=N/Nc2ccc(C(F)(F)F)cn2)c1O | 18.7%
O=C(Nc1ccc2c(c1)OCCO2)c1[nH]c(C(F)(F)F)nc1-c1ccccc1 | -15.6%
Cc1cc(NC2CCCC2)n2ncc(-c3ccccc3)c2n1 | -34.6%
c1ccc2c(-c3cccc4nccn34)cncc2c1 | 30.7% (active)
Cc1ccccc1Cn1c(C)nc2ccccc21 | 29.1% (active)
O=C(NCCc1cccc(Cl)c1)c1ccc(OC2CCN(Cc3ccccn3)CC2)cc1 | -8.94%
O=C(Nc1ccc(N2CCN(C(=O)c3ccco3)CC2)c(Cl)c1)c1cc2ccccc2o1 | 6.89%
Cc1sc2ncnc(NC3CCN(Cc4ccccc4)CC3)c2c1C | 23.8%
Cc1ccc(Oc2ccc(C(=O)NCc3ccncc3)cc2)cc1 | 23.4%
O=[N+]([O-])c1ccc2c(c1)-c1ccccc1C2=NO | 9.81%
C=C1C(=O)C23CCC4C(C)(C(=O)OC)CCCC4(C)C2CCC1(O)C3 (stereo not drawn) | 53.7% (active)

SMILES | inhibition
CCn1c(Oc2cccc(Br)c2)nc2c1c(=O)n(C)c(=O)n2C | 12.3%
CCOC(=O)c1c(C)cc2c(CO)n[nH]c(=O)c2c1C | 23.1%
O=C1C=C(NCCc2cc(Br)c(O)c(Br)c2)C(=O)c2ncccc21 | 14.2%
O=C(CCl)Nc1ccc(Oc2cnc3ccccc3n2)cc1 | 2.08%
COc1ccc(CCNc2c(C)c(C)nc3ncnn23)cc1 | 29.1% (active)
Cn1nnnc1Sc1ncnc2scc(-c3ccc4c(c3)OCO4)c12 | 3.16%
COc1ccc(S(=O)(=O)N2CCOCC2)cc1NC(=O)CCNC(=O)c1ccc(Br)cc1 | 61.1% (active)
c1cn(-c2ncnc3sc4c(c23)CCCC4)cn1 | 7.19%
CC(C)CCNC(=O)c1sc2ccc(S(=O)(=O)N3CCCCC3)cc2c1N | 13.8%
CN(c1ccc(C(=O)N2CCN(Cc3ccc4c(c3)OCO4)CC2)cc1)S(=O)(=O)c1ccccc1 | 23%
O=C1c2c(O)ccc(O)c2C(=O)c2c(NCCNCCO)ccc(NCCNCCO)c21 | 20.7% and 0.91%
COc1ccc(-c2noc(CCCCC(=O)N3CCN(c4cc(C)ccc4C)CC3)n2)cc1 | 32.4% (active)
Cc1sc2ncnc(N3CCC(C(=O)N(C)CC(=O)Nc4cccc(F)c4)CC3)c2c1C | 22.7%
CCN(C(=O)c1cc(S(=O)(=O)N2CCCCC2)c[nH]1)c1ccc(OC)cc1 | 22.5%
Cc1ccc(C(=O)C(C(=O)/C=C/c2ccccc2)=C2SCCCS2)cc1 | 34.3% (active)
C=C1C(=O)C23C(O)C1CCC2C12COC3(O)C(O)C1C(C)(C)CCC2O (stereo not drawn) | -9.14%
COc1ccc2c(=O)cc(-c3ccncc3)oc2c1OC | 19.3%
NC(=S)NN=Cc1ccc(OC(=O)COc2cc(Cl)c(Cl)cc2Cl)cn1 | 18.9%
COc1ccc(CNc2ncc(-c3ccc(F)cc3)n2C)c2ccccc12 | -14.1%
